# Test results as given in the supplement of paper PMC11732987, “Enantioselective OTUD7B fragment discovery through chemoproteomics screening and high-throughput optimisation” (Communications Chemistry, 2025).
# Values without a mark were called inactive.
# Assays:
# Test in all cases: log2 ratio of Biotin-Ahx-Ub-VS probe labelling (fragment/DMSO); higher = less target engagement (more negative = stronger competition), active = hit call of the paper (q ≤ 0.05, log2 ratio ≤ -1)
# Conditions in all cases: compound concentration: 200 uM; treatment time: 3 h
# OTUD6B = target: T1, OTUD6B (UniProt Q8N6M0)
# T1 sequence (whole entry): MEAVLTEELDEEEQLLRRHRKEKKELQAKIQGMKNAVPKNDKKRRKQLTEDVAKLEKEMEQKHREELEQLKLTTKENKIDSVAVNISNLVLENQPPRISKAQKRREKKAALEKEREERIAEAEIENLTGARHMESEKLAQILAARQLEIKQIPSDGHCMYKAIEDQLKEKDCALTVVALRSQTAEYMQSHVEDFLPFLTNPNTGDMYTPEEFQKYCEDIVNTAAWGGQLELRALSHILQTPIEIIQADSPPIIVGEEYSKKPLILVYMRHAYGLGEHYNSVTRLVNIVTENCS
# Summary of the method: (§1)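 Each value is an average log2 ratio of fragment to vehicle, tested by unpaired t-test. The underlying Spectronaut label-free quantities were global-median-normalised, and only proteins with ≥2 unique peptides were included. Triplicate HEK293T lysate samples (495 µg) were exposed to fragment at 200 µM or vehicle for 3 h, then to Biotin-Ahx-Ub-VS at 0.5 µM final for 1 h, before NeutrAvidin enrichment of labelled DUBs, LysC and trypsin digestion, and diaPASEF LC-MS/MS.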
# OTUD7B = target: T2, OTUD7B (UniProt Q6GQQ9)
# T2 sequence (whole entry): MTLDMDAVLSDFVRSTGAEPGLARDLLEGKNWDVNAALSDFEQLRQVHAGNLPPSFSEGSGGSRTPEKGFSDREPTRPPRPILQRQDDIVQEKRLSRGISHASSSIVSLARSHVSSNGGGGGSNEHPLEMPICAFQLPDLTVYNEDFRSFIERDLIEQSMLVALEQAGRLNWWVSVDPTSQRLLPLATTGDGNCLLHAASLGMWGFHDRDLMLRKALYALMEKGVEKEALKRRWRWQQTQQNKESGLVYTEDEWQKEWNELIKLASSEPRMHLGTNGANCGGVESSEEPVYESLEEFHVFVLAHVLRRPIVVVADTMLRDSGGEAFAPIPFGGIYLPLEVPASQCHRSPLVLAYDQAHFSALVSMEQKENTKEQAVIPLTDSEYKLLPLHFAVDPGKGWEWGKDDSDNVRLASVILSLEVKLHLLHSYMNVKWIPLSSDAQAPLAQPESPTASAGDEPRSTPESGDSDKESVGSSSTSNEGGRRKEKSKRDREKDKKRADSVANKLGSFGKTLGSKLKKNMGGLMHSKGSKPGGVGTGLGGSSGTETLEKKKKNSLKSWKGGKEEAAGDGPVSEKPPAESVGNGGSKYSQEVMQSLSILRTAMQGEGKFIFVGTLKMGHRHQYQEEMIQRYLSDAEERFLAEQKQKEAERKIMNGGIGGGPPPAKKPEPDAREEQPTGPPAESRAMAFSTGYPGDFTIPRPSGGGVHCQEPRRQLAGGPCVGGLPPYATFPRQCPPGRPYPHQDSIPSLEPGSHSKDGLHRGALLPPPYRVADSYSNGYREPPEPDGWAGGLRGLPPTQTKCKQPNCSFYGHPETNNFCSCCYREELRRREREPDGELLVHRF
# Summary of the method: as §1
# PRPF8 = PRPF8 (UniProt Q6P2Q9)
# Summary of the method: as §1
# PSMD7 = target: T3, PSMD7 (UniProt P51665)
# T3 sequence (whole entry): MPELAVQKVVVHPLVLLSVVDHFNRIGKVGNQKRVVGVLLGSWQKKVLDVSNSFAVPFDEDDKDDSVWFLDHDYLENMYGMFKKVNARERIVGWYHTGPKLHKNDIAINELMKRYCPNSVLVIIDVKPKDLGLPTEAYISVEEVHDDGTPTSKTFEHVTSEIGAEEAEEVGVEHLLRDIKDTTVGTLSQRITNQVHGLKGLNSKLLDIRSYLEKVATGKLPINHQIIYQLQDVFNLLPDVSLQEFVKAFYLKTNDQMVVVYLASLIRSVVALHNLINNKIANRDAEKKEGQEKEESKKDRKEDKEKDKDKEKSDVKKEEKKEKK
# Summary of the method: as §1
# UCHL1 = UCHL1 (UniProt P09936)
# Chain of UCHL1 (P09936 whole entry, looked up): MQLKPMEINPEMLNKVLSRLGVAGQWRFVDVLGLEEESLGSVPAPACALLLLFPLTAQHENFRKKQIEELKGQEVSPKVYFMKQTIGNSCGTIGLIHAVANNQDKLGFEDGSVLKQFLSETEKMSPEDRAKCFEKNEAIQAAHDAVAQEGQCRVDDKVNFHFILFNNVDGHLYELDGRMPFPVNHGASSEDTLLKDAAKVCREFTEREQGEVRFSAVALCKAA
# Summary of the method: as §1
# UCHL3 = target: T4, UCHL3 (UniProt P15374)
# T4 sequence (whole entry): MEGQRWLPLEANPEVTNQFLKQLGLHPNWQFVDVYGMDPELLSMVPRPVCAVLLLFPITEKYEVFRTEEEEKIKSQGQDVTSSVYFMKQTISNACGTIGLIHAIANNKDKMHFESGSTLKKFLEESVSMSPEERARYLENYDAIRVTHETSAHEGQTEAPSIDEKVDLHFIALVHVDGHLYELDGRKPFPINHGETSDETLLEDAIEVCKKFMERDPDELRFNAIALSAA
# Summary of the method: as §1
# UCHL5 = target: T5, UCHL5 (UniProt Q9Y5K5)
# T5 sequence (whole entry): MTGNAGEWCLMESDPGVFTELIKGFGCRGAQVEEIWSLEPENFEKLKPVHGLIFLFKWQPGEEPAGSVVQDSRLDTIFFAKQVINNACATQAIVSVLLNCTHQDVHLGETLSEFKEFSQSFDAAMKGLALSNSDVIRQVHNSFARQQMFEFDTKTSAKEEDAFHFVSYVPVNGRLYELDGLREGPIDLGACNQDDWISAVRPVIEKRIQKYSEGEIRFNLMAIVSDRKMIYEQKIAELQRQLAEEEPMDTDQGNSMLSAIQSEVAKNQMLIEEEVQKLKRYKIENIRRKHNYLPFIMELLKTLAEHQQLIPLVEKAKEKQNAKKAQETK
# Summary of the method: as §1
# USP10 = USP10 (UniProt Q14694)
# Chain of USP10 (Q14694 whole entry): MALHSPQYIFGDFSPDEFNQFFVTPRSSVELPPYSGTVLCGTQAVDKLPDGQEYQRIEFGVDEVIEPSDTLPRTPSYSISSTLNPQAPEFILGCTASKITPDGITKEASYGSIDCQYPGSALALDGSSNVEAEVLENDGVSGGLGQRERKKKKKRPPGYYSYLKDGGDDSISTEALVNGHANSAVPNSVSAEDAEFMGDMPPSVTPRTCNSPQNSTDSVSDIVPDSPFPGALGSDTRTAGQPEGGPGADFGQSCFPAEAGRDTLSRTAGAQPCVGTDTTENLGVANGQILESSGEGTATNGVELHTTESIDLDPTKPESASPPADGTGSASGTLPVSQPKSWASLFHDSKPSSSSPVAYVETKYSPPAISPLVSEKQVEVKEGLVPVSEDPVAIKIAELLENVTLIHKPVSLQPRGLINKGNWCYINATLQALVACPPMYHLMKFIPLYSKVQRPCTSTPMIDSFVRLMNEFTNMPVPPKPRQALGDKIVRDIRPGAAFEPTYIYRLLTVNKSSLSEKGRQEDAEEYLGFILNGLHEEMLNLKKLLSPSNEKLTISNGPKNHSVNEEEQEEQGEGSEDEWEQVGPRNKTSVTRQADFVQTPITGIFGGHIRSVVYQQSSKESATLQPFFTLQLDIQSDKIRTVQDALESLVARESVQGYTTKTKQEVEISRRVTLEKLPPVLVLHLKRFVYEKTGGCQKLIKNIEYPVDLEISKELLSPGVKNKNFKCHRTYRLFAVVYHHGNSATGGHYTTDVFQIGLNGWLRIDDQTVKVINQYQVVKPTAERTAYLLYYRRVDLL
# Summary of the method: as §1
# USP15 = target: T6, USP15 (UniProt Q9Y4E8)
# T6 sequence (whole entry): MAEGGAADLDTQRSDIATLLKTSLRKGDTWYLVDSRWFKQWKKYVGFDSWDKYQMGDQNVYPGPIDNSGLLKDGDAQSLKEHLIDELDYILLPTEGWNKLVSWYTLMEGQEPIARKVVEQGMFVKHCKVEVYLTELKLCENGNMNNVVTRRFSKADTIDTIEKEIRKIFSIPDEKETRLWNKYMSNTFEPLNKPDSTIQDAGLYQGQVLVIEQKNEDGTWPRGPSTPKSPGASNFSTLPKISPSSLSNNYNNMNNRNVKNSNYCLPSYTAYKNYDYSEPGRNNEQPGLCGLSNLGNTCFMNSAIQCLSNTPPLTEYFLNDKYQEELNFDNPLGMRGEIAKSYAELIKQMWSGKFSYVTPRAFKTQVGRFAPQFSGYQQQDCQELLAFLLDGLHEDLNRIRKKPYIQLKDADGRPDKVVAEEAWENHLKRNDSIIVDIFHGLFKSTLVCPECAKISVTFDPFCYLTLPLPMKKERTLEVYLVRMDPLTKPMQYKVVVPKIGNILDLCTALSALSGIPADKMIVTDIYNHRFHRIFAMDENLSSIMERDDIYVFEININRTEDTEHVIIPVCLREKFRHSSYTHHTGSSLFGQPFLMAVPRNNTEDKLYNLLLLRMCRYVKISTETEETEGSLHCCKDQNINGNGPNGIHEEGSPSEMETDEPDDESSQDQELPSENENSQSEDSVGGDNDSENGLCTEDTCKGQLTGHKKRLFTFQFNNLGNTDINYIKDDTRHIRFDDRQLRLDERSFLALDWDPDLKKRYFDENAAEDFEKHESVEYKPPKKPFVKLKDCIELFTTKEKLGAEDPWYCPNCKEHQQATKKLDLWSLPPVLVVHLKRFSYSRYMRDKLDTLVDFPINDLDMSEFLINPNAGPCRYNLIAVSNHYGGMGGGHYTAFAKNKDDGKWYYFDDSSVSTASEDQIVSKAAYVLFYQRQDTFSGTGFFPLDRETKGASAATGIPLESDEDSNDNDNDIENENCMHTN
# Summary of the method: as §1
# USP16 = USP16 (UniProt Q9Y5T5)
# Chain of USP16 (Q9Y5T5 whole entry, looked up): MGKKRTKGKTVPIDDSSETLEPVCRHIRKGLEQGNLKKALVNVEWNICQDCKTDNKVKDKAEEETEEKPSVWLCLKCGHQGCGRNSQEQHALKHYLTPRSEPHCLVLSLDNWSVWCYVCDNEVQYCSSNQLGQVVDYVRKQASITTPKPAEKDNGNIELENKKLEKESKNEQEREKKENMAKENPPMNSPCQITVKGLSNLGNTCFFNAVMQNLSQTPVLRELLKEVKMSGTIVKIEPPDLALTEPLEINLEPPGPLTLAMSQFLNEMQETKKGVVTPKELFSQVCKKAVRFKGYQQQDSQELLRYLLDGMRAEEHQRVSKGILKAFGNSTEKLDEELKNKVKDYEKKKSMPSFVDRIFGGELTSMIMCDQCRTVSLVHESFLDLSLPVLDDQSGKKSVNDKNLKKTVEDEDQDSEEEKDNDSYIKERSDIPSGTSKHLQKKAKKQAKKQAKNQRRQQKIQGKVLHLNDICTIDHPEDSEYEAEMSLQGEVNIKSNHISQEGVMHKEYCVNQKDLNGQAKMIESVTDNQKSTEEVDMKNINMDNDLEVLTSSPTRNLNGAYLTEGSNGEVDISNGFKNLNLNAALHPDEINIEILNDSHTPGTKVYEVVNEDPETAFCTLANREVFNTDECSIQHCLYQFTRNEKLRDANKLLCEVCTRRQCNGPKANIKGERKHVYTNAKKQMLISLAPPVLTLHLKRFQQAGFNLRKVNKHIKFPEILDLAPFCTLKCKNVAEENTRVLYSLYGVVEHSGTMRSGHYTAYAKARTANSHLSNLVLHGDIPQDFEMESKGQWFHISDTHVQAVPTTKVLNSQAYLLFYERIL
# Summary of the method: as §1
smiles,measurement,setting,value
O=C(CCl)N1CCN(C(=O)N2CCCCC2)CC1,log2 ratio of Biotin-Ahx-Ub-VS probe labelling,OTUD6B,-1.28 (active)
same,log2 ratio of Biotin-Ahx-Ub-VS probe labelling,OTUD7B,-1.17 (active)
same,log2 ratio of Biotin-Ahx-Ub-VS probe labelling,PRPF8,-0.0826
same,log2 ratio of Biotin-Ahx-Ub-VS probe labelling,PSMD7,-0.335
same,log2 ratio of Biotin-Ahx-Ub-VS probe labelling,UCHL1,-2.3 (active)
same,log2 ratio of Biotin-Ahx-Ub-VS probe labelling,UCHL3,-0.528
same,log2 ratio of Biotin-Ahx-Ub-VS probe labelling,UCHL5,-0.96
same,log2 ratio of Biotin-Ahx-Ub-VS probe labelling,USP10,-0.21
same,log2 ratio of Biotin-Ahx-Ub-VS probe labelling,USP15,-0.839
same,log2 ratio of Biotin-Ahx-Ub-VS probe labelling,USP16,0.0515
